# Laboratory results: PubChem BioAssay AID2766 (Sanford-Burnham Center for Chemical Genomics, 2010)
# This is one part of the list. A number with no mark means an inactive call. Rule as the data show it: active = inhibition above about 50%; inactive = the rest.
# Target: Apelin receptor (Homo sapiens) (UniProt P35414)
# Experiment: APJ antagonists blocking beta-arrestin recruitment, confirmation, cell-based, luminescence, single concentration, uHTS hits (AID 2766)
# Conditions: antagonist mode, at 20 µM, active compounds read high
# Sequence of Apelin receptor (Homo sapiens) (P35414 whole entry, looked up): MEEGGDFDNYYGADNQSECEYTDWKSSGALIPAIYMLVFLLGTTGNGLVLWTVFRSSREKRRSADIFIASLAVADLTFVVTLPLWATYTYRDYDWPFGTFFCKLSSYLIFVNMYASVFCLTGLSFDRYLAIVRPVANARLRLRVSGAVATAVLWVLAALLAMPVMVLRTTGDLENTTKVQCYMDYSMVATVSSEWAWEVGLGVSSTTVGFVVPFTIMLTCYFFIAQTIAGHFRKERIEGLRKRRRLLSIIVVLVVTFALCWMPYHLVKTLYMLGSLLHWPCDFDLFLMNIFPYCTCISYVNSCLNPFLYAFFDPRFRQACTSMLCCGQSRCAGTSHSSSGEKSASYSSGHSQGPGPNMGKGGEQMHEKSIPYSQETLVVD
smiles,measurement,value
CCOC(=O)c1c(N)n(Cc2ccccc2)c2nc3ccccc3nc12,inhibition,35%
